Results reported in ChEMBL document CHEMBL1157539, “Thousands of chemical starting points for antimalarial lead identification” (Nature, 2010).

Key:
Assay type in all cases: functional
Plasmodium falciparum [1] = experiment: GSK_TCMDC: Inhibition of Plasmodium falciparum 3D7 in whole red blood cells, using parasite LDH activity as an index of growth. Test compounds present at 2uM
Plasmodium falciparum [2] = experiment: GSK_TCMDC: Inhibition of Plasmodium falciparum Dd2 in whole red blood cells, using parasite LDH activity as an index of growth. Test compounds present at 2uM
HepG2 = experiment: GSK_TCMDC: Percent inhibition of human HepG2 cell line. Test compounds present at 10uM.

Row | SMILES | Inhibition (Plasmodium falciparum [1]) [%] | Inhibition (Plasmodium falciparum [2]) [%] | Inhibition (HepG2) [%]
1 | CCOC(=O)c1ccc(NC(=O)c2ccccc2C(=O)O)cc1 | 92 | 0 | 2
2 | CCOC(=O)c1nc(-c2cccc(F)c2)[nH]c1N.Cl | 98 | 2 | 0
3 | CCN(CC)CCN(Cc1ccc(-c2ccc(C(F)(F)F)cc2)cc1)C(=O)Cn1c(CCc2ccc(F)c(F)c2F)nc(=O)c2ccccc21.O=C(O)C(O)C(O)C(=O)O | 97 | 66 | 38
4 | CCNc1cc(C(=O)N[C@@H](Cc2ccccc2)[C@H](O)CNC2CCCCC2)cc(N2CCCCS2(=O)=O)c1 | 99 | 98 | 11
5 | CN1CCC(OC(=O)c2cc3cc(-c4ccccc4)ccc3n2S(=O)(=O)c2ccccc2)CC1.Cl | 88 | 10 | 31
6 | O=C(Cc1c[nH]cn1)Nc1cccc(-c2cccc(-c3nc4cc(F)ccc4[nH]3)c2)c1 | 100 | 97 | 21
7 | CC(C)(C)N1CCC(N(Cc2ccc(-c3ccc(C(F)(F)F)cc3)cc2)C(=O)Cn2c(CCc3cccc(F)c3F)cc(=O)c3ccccc32)CC1.O=C(O)C(O)C(O)C(=O)O | 100 | 97 | 100
8 | O=C(NCCCCCN1CCC(c2c[nH]c3ccccc23)CC1)c1ccc(Cl)c(Cl)c1 | 85 | 10 | 48
9 | CN1CCN(CCNc2c3ccccc3nc3ccc4ccccc4c23)CC1.Cl | 99 | 99 | 22
10 | Cc1oc(-c2cccc(Oc3ccccc3)c2)nc1CN(Cc1cnn(C)c1)C(C)C | 89 | 61 | 22
11 | COc1ccccc1CNC(=O)CCn1c(=O)[nH]c2ccsc2c1=O | 85 | 75 | 0
12 | Cl.O=C(/C=C/c1ccccc1F)NC1CCC(CCN2CCc3ccc(-c4cccnc4)cc3CC2)CC1 (configuration not stated) | 92 | 5 | 34
13 | FC(F)(F)c1ccc(CNCC2CCN(Cc3ccc4c(c3)OCO4)CC2)cc1.O=C(O)C(F)(F)F | 80 | 12 | 27
14 | COc1ccc(NC(=O)C2c3ccccc3C(=O)N(C3CCCC3)C2c2cccs2)c(OC)c1 (configuration not stated) | 84 | 54 | 3
15 | O=C(Nc1cccc(CN2CCCN(Cc3cccc(Cl)c3)CC2)c1)c1ccc(-c2ccccc2)cc1.O=C(O)C(F)(F)F | 86 | 14 | 44
16 | O=c1sn(-c2csc3ccccc23)c2ccccc12 | 94 | 54 | 14
17 | Nc1ncc(-c2ccsc2)c2ccc(-c3cc(NCc4ccccc4)ncn3)cc12 | 100 | 86 | 0
18 | CC(NC(=O)NC1CCC(CCN2CCCc3ccccc32)CC1)c1cccc2ccccc12.O=C(O)C(F)(F)F (configuration not stated) | 90 | 83 | 0
19 | CC(C)[C@H](NCC(=O)c1ccccc1)C(=O)O.Cl | 99 | 0 | 6
20 | Nc1nc(N)c2c(ccn2Cc2cc3c(cc2Cl)OCO3)n1 | 98 | 11 | 67
21 | COc1ccc2nc3cc(Cl)ccc3c(NCCN(C)C)c2c1 | 100 | 100 | 4
22 | Cl.O=S(=O)(c1ccc2ccccc2c1)N1CCCN(Cc2ccc(OCCCN3CCCCC3)cc2)CC1 | 98 | 11 | 43
23 | O=C(Cc1ccc(NC(=O)c2ccc(O)c(-c3ccc(Cl)c(Cl)c3)c2)cc1)NCCc1ccc(Cl)c(Cl)c1 | 99 | 88 | 0
24 | COc1ccc(Nc2ncc3c(-c4cccc(NC(=O)Cc5ccncc5)c4)c[nH]c3n2)cc1OC | 99 | 87 | 23
25 | NC1CCCN(Cc2cccc(-c3cccc(-c4nc5ccccc5[nH]4)c3)c2)C1.O=C(O)C(F)(F)F (configuration not stated) | 100 | 61 | 24

Row | SMILES | Inhibition (Plasmodium falciparum [1]) [%] | Inhibition (Plasmodium falciparum [2]) [%] | Inhibition (HepG2) [%]
26 | Cc1[nH]c2ccccc2c1C(=O)C(C)Sc1nnc(-c2ccccc2F)o1 (configuration not stated) | 99 | 99 | 24
27 | O=c1[nH]c2c(cc1CNC1CCCCC1)c(-c1cccc(F)c1)nn2-c1ccccc1 | 95 | 89 | 6
28 | NC1CCCN(Cc2cccc(-c3ccc(-c4nc5ccccc5[nH]4)cc3)c2)C1.O=C(O)C(F)(F)F (configuration not stated) | 100 | 73 | 25
29 | Nc1c(Cl)cc(C(O)CNCCCCCOCCc2ccc3ccccc3n2)cc1Cl.O=C(O)/C=C/C(=O)O (configuration not stated) | 98 | 97 | 9
30 | Cc1cccc2nc(-c3cccc(-c4ccc(NC(=O)c5ccncc5)cc4)c3)[nH]c12 | 98 | 74 | 34
31 | Cc1cc(N/N=C/c2ccc([N+](=O)[O-])cc2)c2ccc(F)cc2n1 | 100 | 22 | 0
32 | CN1CCCC1CCNc1ncc2c(-c3ccc(NC(=O)Nc4cc(C(F)(F)F)ccc4F)c(F)c3)nn(C)c2n1.O=C(O)C(F)(F)F (configuration not stated) | 99 | 90 | 100
33 | Cl.O=c1cc(NCCCNCc2cc3c(Cl)cc(Cl)cc3[nH]2)[nH]c2ccccc12 | 100 | 0 | 0
34 | Cc1nc(C(=O)N2CCCC[C@H]2CNC(=O)c2ccc(-c3ccc(N4CCCC4=O)cc3C)cc2)c(-c2ccc(F)cc2)s1 | 98 | 94 | 6
35 | O=C(Nc1cccc(CN2CCCN(Cc3ccc(O)cc3)CC2)c1)c1cc(F)cc(F)c1.O=C(O)C(F)(F)F | 100 | 13 | 15
36 | COc1ccccc1Cn1ccnc1SCC(=O)Nc1cccc(C(F)(F)F)c1 | 86 | 73 | 0
37 | CCCc1cc2c3c(N)nc(N)nc3ccc2n1C(CC)CC | 100 | 73 | 70
38 | CS(=O)(=O)N1CC2(CCN(CCC(NC(=O)Nc3ccccc3)c3ccc(Cl)c(Cl)c3)CC2)c2ccccc21 (configuration not stated) | 99 | 72 | 23
39 | CCc1cn(C)c2c(N3CCCC3=O)cc(C(=O)N[C@@H](Cc3ccccc3)[C@H](O)CNC3CCCCC3)cc12 | 97 | 98 | 8
40 | c1ccc2c(c1)ncc1c3ccccc3[nH]c21 | 95 | 36 | 0
41 | Cc1cccc(C(=O)Nc2ccnc(N3CCCN(Cc4cccc(O)c4)CC3)c2)c1.O=C(O)C(F)(F)F | 84 | 13 | 0
42 | Clc1ccc(-c2cc(-c3csc(NCCN4CCCCC4)n3)on2)cc1 | 91 | 30 | 81
43 | Cc1cccc2nc(-c3ccc(-c4ccc(NC(=O)Nc5cccc(C#N)c5)cc4)s3)[nH]c12 | 100 | 100 | 33
44 | COC(=O)c1ccc2nc(-c3ccc(/C=C/C(=O)NC4CCN(Cc5ccccc5)CC4)cc3)[nH]c2c1 | 100 | 88 | 12
45 | CC(=O)c1ccc(-c2cccc3c(CC(=O)Nc4ccc5nccc(N6CCN(C)CC6)c5c4)cccc23)cc1 | 100 | 96 | 3
46 | O=C(NCCN1CCOCC1)c1ccc(N2CCC(Oc3ccc4ccccc4c3)CC2)nc1 | 92 | 30 | 1
47 | COc1ccc2nccc([C@@H](O)CN3CCC(NC(=O)/C=C/c4ccc5[nH]c(=O)ccc5c4)CC3)c2c1 | 96 | 83 | 2
48 | CC(C)N1CCN(c2ccc(OCCCN3CCN(c4cccc(Cl)c4Cl)CC3)c(C(F)(F)F)c2)CC1 | 94 | 37 | 79
49 | Cl.N=C(N)c1ccc2[nH]c(SCc3ccccc3)nc2c1 | 97 | 100 | 0
